This passage reports growth results from PubChem BioAssay (NCI).

About 83,000 compounds went through this panel and 20% of them were active in at least one assay; those are over-represented in the sample as a whole.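 The endpoint reported here, percent growth, reads 100 for growth as untreated, 0 for no net growth and -100 for all cells dead.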 Values without a mark were called inactive. Active and inactive are the calls of the source. The calls were made as follows: active = growth percent below 10; inactive = the rest.

Some test systems named below: DU-145 prostate; K-562 leukemia; MALME-3M melanoma; MDA-MB-231 breast; RXF 393 renal; SF-268 CNS; SF-295 CNS; SF-539 CNS; M14 melanoma; UACC-257 melanoma.
Common to all, as to assay: NCI-60 one-dose screen, 48 h (100 = growth as untreated, 0 = no growth, -100 = all killed)
Conditions in all cases: 10 µM unless noted

As for `O=c1nc(NO)[nH]c(=O)n1Cc1ccccc1`, the growth in the assay on DU-145 prostate was 115%; in the assay with K-562 leukemia, 108%; in the assay on MALME-3M melanoma, 100%; with MDA-MB-231 breast, 123%; with RXF 393 renal, 94.8%; in the assay with SF-268 CNS, 106%. Further, the growth in the assay on SF-295 CNS is 93.7%; in the assay with SF-539 CNS, 98.7%; in the assay on M14 melanoma it was 106%.
For the molecule `Cc1nc2cc(Nc3nc(Nc4ccc(F)cc4)nc(-c4ccc(Cl)cc4)n3)ccc2n1Cc1ccccc1`, the growth was 81.4% with DU-145 prostate; 33.6% in the assay on K-562 leukemia; 72.5% in the assay on MALME-3M melanoma; 66% in the assay with MDA-MB-231 breast; 68.5% with RXF 393 renal; 54.9% in the assay with SF-268 CNS. Besides, the growth in the assay on SF-295 CNS is 90.4%; with SF-539 CNS, 92.6%; in the assay on UACC-257 melanoma it was 68.9%; in the assay with M14 melanoma, 58.3%.
`CC(C)(C)CC(C)(C)N(CSc1ccc(Cl)cc1)CSc1ccc(Cl)cc1`: the growth was 73.8% with DU-145 prostate; 34.8% with K-562 leukemia; 82.1% with MALME-3M melanoma; 0.954% (active) in the assay on MDA-MB-231 breast; 66.2% in the assay on RXF 393 renal; 31.5% with SF-268 CNS. The growth in the assay with SF-295 CNS was 27.2%; in the assay on SF-539 CNS, 6.24% (active); in the assay on UACC-257 melanoma it was 63%; in the assay on M14 melanoma, 48.3%.
For the molecule `COc1cc(-c2nc(SC(C)C)nc(Nc3cccc(C)c3)c2C#N)cc(OC)c1OC`, the growth was 109% in the assay with DU-145 prostate; 99.5% in the assay on K-562 leukemia; 108% in the assay on MALME-3M melanoma; 99.2% with MDA-MB-231 breast; 127% with RXF 393 renal; 107% in the assay on SF-268 CNS. Also, the growth with SF-295 CNS was 101%; in the assay with SF-539 CNS, 107%; in the assay on UACC-257 melanoma, 98.9%; in the assay with M14 melanoma it was 108%.
Consider `COc1ccc(-n2c(SCc3cc(OC)c(OC)c(OC)c3)nc3ccc(C)cc3c2=O)c(OC)c1`, for which the growth was 4.58% (active) with DU-145 prostate; 14.4% with K-562 leukemia; 25.5% with MALME-3M melanoma; 44.8% in the assay on MDA-MB-231 breast; 19.6% with RXF 393 renal; 44.1% in the assay with SF-268 CNS. Also, the results for the growth in the assay with SF-295 CNS, in the assay with SF-539 CNS and with M14 melanoma were 6.35% (active), 20% and 11.2%, respectively.
On to `COc1cc(C2=NN(c3ccc(S(N)(=O)=O)cc3)C(c3ccc(Cl)cc3)C2)cc(OC)c1OC` (stereo not drawn), for which the growth in the assay on DU-145 prostate was 65.9%; with K-562 leukemia, 18.7%; with MALME-3M melanoma, 85.7%; with MDA-MB-231 breast, 43.7%; in the assay on RXF 393 renal it was 34.8%; in the assay on SF-268 CNS, 48.2%. The growth with SF-295 CNS was 25%; with SF-539 CNS, 69.1%; in the assay on UACC-257 melanoma, 57.5%; in the assay on M14 melanoma, 45.7%.
On to `CN1CCN(C(=O)OCCOCCOC(=O)N2CCN(C)CC2)CC1`, for which the growth in the assay with DU-145 prostate is 111%; with K-562 leukemia, 106%; in the assay on MALME-3M melanoma, 133%; in the assay with MDA-MB-231 breast it was 94.9%; in the assay on RXF 393 renal, 87.8%; in the assay on SF-268 CNS it was 102%. Besides, the growth in the assay on SF-295 CNS is 85.9%; with SF-539 CNS, 97.9%; in the assay with UACC-257 melanoma, 94.2%; in the assay with M14 melanoma, 103%.
With `N#CC1=C(N)Oc2cc(N)ccc2C1c1ccc(F)cc1` (stereo not drawn), the growth is 93.1% in the assay with DU-145 prostate; 24.8% in the assay with K-562 leukemia; 71.9% with MALME-3M melanoma; 83.4% in the assay with MDA-MB-231 breast; 74.9% in the assay with RXF 393 renal; 81.9% in the assay on SF-268 CNS. In addition, the growth in the assay on SF-295 CNS is 72.2%; in the assay with SF-539 CNS, 83.6%; in the assay on UACC-257 melanoma, 95.6%; with M14 melanoma, 51.1%.
With `Cc1nc2cc(Nc3nc(N4CCCCC4)nc(N4CCOCC4)n3)ccc2n1Cc1ccccc1`, the growth in the assay with DU-145 prostate was 5.36% (active); in the assay with K-562 leukemia, 84.3%; with MALME-3M melanoma, -3.76% (active); with MDA-MB-231 breast it was 9.6% (active); with RXF 393 renal, -5.84% (active); in the assay with SF-268 CNS, 69%. Also, the growth with SF-295 CNS is 78.9%; in the assay on SF-539 CNS, 81.6%; in the assay with UACC-257 melanoma, 60.4%; in the assay with M14 melanoma it was 48.4%.
Regarding `COc1ccc(C2=NOC(CC(=O)N(CCO)CCO)C2)cc1OC1CCCC1` (stereo not drawn), the growth in the assay with DU-145 prostate is 105%; in the assay on K-562 leukemia, 121%; in the assay with MALME-3M melanoma, 111%; in the assay on MDA-MB-231 breast, 103%; in the assay on RXF 393 renal it was 102%; with SF-268 CNS, 97%. Also, the growth in the assay with SF-295 CNS is 97.1%; in the assay on SF-539 CNS it was 104%; in the assay with UACC-257 melanoma, 102%; in the assay on M14 melanoma, 92.2%.
As to `COc1ccc(-c2c(-c3cc4c(c(OC)c3OC)OCO4)noc2N)cc1`, the growth is 12.2% with DU-145 prostate; 16.1% with K-562 leukemia; 56.7% in the assay with MALME-3M melanoma; 48.7% with MDA-MB-231 breast; -13.6% (active) in the assay with RXF 393 renal; 45.8% with SF-268 CNS. In addition, the growth was 2.69% (active) in the assay with SF-295 CNS, 1.11% (active) in the assay with SF-539 CNS, 66.8% with UACC-257 melanoma and 12.6% in the assay with M14 melanoma.
With `CC1(C)CC(=O)C2=C(C1)Nc1cc3c(cc1C2c1ccc(F)cc1)OCO3` (stereo not drawn), the growth was 117% in the assay with DU-145 prostate; 87.8% in the assay with K-562 leukemia; 81.2% in the assay on MALME-3M melanoma; 108% in the assay with MDA-MB-231 breast; 82.3% in the assay with RXF 393 renal; 92.5% with SF-268 CNS. Also, the growth is 64.3% in the assay on SF-295 CNS, 102% in the assay with SF-539 CNS, 110% in the assay with UACC-257 melanoma and 115% in the assay with M14 melanoma.
Turning to `COC(=O)c1c2c(c(C)[n+]([O-])c1C)C(=O)C=C(NCc1cccc(OC)c1)C2=O`, the growth was -99.1% (active) in the assay with DU-145 prostate; -23.6% (active) in the assay with K-562 leukemia; -98.9% (active) in the assay on MALME-3M melanoma; -17.4% (active) in the assay with MDA-MB-231 breast; -46.7% (active) in the assay with RXF 393 renal; -16.1% (active) with SF-268 CNS. In addition, the growth was -97.5% (active) in the assay on SF-295 CNS, -92.3% (active) in the assay on SF-539 CNS, -87.1% (active) in the assay on UACC-257 melanoma and -83.4% (active) with M14 melanoma.
For `COc1ccc2nc(-n3nc(C)cc3C)c(-n3nc(C)cc3C)nc2c1`, the growth in the assay with DU-145 prostate is 128%; with K-562 leukemia, 114%; in the assay with MALME-3M melanoma, 108%; in the assay on MDA-MB-231 breast, 103%; with RXF 393 renal, 104%; with SF-268 CNS, 119%. Further, the growth with SF-295 CNS was 98.7%; with SF-539 CNS it was 107%; with UACC-257 melanoma, 119%; in the assay on M14 melanoma, 102%.
